Records with an inconclusive call do not appear. Where a call stands in place of a potency, no number is given. The source made the active and inactive calls. Unless noted, calls follow the shape of the dose curve; as a rule, active = well fitted curve in the direction sought with a large enough effect in the repeat runs; inconclusive = weak or mixed curves; inactive = no such curve, though single readings can be large; an effect the other way counts as inactive or inconclusive.

Results on 46 compounds are retold here after PubChem BioAssay (NCATS).

Assay [1] is described as follows: Primary qHTS for small molecule stabilizers of the endoplasmic reticulum resident proteome: Secreted ER Calcium Modulated Protein (SERCaMP) assay (AID 1508630; active = well fitted curve in the direction sought with a large enough effect; an effect the other way counts as inactive or inconclusive). The following applies: SH-SY5Y GLuc-SERCaMP (Gaussia luciferase released on ER calcium loss) secretion, thapsigargin, luminescence; series mostly up to 38.4 µM. An outline of the steps: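 GLuc-SERCaMP-expressing SH-SY5Y cells, pretreated 16 h with compound, are challenged with thapsigargin to empty ER calcium stores; after 4 h, coelenterazine is added directly to the medium and luminescence is imaged.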
(In general: qHTS replaces the single test concentration by a dilution series.)

Assay [2] can be described thus: A High-Content qHTS Against Drug Library for the Identification of Small Molecules that Inhibit DYT1 Early Onset Primary Dystonia-Associated Cell Pathology (AID 1645839; calls by dose curve). The conditions noted are these: HEK293 Flp-In EGFP-delE TorsinA, punctate imaging, 48 h; series mostly up to 46.1 µM. The method, boiled down: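 Flp-In T-REx 293 cells with tetracycline-inducible EGFP-delE hTOR1A (WT EGFP-hTOR1A as reference), 800 cells/well; compound added with tetracycline, 48 h at 37 C. Fixed, permeabilized cells imaged; %pathology (punctate TorsinA) primary, cell count counterscreen.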

Assay [3] addresses Cytochrome P450 2D6 (Homo sapiens) (UniProt P10635). Put plainly: Cytochrome P450 family 2 subfamily D member 6 (CYP2D6) small molecule antagonists: luciferase biochemical (cell-free) qHTS assay (AID 1645840). Also: nearly all actives have a fitted effect of over 55% in size. Also: potency is read from the fitted curve at half-maximal effect. The following applies: P450-Glo CYP2D6 enzyme, luciferin luminescence, 1 h; series mostly up to 57.4 µM. An outline of the steps:
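P450-Glo luminescent screen: recombinant CYP2D6 enzyme–proluciferin substrate mix preincubated with compound 10 min at room temperature, then NADPH regeneration added for 1 h at room temperature. Detection reagent added for 20 min; luciferin light read as relative luminescence units.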

Assay [4] deals with Cytochrome P450 2C9 (Homo sapiens) (UniProt P11712). Put plainly: Cytochrome P450 family 2 subfamily C member 9 (CYP2C9) small molecule antagonists: luciferase biochemical (cell-free) qHTS assay (AID 1645842). Also: nearly all actives have a fitted effect of over 55% in size. Also: potency is read from the fitted curve at half-maximal effect. The conditions noted are these: P450-Glo CYP2C9 enzyme assay, luciferin luminescence; series mostly up to 57.4 µM. The method, boiled down:
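Luminescence, after 20 min with luciferin detection reagent, reflected CYP2C9 turnover during a 1 h NADPH-driven reaction at 37C. Enzyme-substrate mix contained 0.4% bovine serum albumin and was preincubated with compound 10 min at room temperature.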

Assay [5] can be described thus: Cytotoxicity counterscreen for inhibitors of SARS-CoV-2 cell entry (AID 1645845; calls by dose curve; also: nearly all actives have a fitted effect of over 50% in size). The following applies: cell viability (SARS-CoV-2 entry assay cells); series mostly up to 57.1 µM. An outline of the steps:
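HEK293-ACE2 cells (Expi293F stably expressing human ACE2) seeded overnight, then compound for 1 h plus 48 h at 37C. Viability as ATP content by luminescence; normalized to wells with cells and media-only wells.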
For orientation: A counterscreen serves to expose hits that act by an unwanted route or on another target.

Assay [6] addresses Cytochrome P450 3A4 (Homo sapiens) (UniProt P08684). In words: Cytochrome P450 family 3 subfamily A member 4 (CYP3A4) small molecule antagonists: luciferase qHTS assay (AID 1645841). Also: nearly all actives have a fitted effect of over 45% in size. The following applies: P450-Glo CYP3A4 enzyme assay, luciferin luminescence; series mostly up to 57.4 µM. The method, boiled down: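 P450-Glo CYP3A4 enzyme with proluciferin substrate preincubated 10 min with compound at room temperature, then NADPH regeneration 1 h. Luciferin detection reagent added for 20 min; luminescence recorded. Ketoconazole positive control.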

Chain of Cytochrome P450 2C9 (Homo sapiens) (P11712 whole entry, looked up): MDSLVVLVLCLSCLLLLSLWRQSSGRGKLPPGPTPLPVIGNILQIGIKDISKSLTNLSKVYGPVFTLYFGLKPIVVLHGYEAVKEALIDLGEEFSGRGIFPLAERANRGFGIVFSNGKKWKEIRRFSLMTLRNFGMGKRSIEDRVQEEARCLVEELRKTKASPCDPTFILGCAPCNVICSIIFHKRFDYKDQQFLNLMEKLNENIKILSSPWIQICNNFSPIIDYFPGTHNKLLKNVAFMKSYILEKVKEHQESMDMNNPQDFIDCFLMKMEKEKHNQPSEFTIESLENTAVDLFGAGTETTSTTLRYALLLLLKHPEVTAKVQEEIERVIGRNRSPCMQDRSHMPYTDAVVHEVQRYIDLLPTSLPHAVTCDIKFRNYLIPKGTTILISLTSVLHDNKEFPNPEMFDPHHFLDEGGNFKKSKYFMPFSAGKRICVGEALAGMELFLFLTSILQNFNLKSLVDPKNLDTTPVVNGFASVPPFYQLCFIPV
Chain of Cytochrome P450 2D6 (Homo sapiens) (P10635 whole entry, looked up): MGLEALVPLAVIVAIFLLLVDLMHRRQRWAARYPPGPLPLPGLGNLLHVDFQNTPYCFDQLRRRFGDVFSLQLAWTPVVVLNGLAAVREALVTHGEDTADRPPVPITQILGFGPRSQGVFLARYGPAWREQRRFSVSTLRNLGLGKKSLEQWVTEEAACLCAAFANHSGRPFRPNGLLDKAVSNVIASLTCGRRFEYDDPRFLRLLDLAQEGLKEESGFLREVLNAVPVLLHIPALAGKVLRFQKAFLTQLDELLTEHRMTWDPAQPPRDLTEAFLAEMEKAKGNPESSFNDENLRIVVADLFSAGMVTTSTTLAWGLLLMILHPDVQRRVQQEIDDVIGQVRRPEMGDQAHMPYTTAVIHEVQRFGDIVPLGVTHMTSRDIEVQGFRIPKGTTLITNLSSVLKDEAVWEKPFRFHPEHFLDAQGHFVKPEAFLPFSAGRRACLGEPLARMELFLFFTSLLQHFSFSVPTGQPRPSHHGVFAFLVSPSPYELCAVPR
Chain of Cytochrome P450 3A4 (Homo sapiens) (P08684 whole entry, looked up): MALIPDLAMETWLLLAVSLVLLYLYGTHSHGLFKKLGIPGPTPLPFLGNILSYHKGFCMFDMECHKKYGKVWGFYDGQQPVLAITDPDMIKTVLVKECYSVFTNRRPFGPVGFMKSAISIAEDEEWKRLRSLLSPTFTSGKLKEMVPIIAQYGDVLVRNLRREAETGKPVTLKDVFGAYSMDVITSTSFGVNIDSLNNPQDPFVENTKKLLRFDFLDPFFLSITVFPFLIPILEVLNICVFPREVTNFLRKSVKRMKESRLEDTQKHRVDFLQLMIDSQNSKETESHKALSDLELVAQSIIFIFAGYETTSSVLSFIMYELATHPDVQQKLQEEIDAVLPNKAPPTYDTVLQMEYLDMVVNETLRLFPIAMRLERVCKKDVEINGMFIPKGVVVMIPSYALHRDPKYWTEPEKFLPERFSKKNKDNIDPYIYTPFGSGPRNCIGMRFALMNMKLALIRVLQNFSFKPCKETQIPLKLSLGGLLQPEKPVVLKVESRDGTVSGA

For `CC(NC(C)(C)C)C(=O)c1cccc(Cl)c1` (stereo not drawn), the Potency result in assay [1], in assay [4] and in assay [5] was “inactive” each time. Further, the compound was called inactive in assay [2]. The Potency in assay [3] was 11 µM (active).

In the case of `COP(=S)(OC)Oc1cc(Cl)c(Cl)cc1Cl`, the Potency result in assay [1], in assay [3] and in assay [5] was “inactive” in each case. Also, the outcome in assay [2] was inactive. The Potency in assay [4] is 6.92 µM (active).

Consider `CN1C(=O)COc2c(C(=O)NC3CN4CCC3CC4)cc(Cl)cc21` (stereo not drawn), for which the Potency result in assay [1], in assay [3], in assay [4] and in assay [5] was “inactive” each time. Moreover, in assay [2], the result was inactive.

For `CCC(C)C(C)(COC(N)=O)COC(N)=O` (stereo not drawn), the Potency entry in assay [1], in assay [3], in assay [4] and in assay [5] was “inactive” throughout. Further, the compound was classed as inactive in assay [2].

Turning to `CN1C(=O)NC(=O)C(C)(C2=CCCCC2)C1=O` (stereo not drawn), the Potency result in assay [1], in assay [3], in assay [4] and in assay [5] was “inactive” in each case. For the same compound, the compound was classed as inactive in assay [2].

Regarding `Oc1ccc(Cl)cc1`, the compound was called inactive in assay [2]. For the same compound, the Potency result in assay [3], in assay [4] and in assay [5] was “inactive” in each case.

As to `C[C@]12CC[C@H]3[C@@H](CC[C@@]45O[C@H]4C(O)=C(C#N)C[C@]35C)[C@H]1CC[C@H]2O`, the outcome in assay [2] was inactive. Besides, the Potency entry in assay [3], in assay [4] and in assay [5] was “inactive” throughout.

As to `Clc1cccc(SC2CCNCC2)n1`, the result in assay [2] was inactive.

`COc1cc(CC(C)N)cc(OC)c1OC` (stereo not drawn): the compound was called inactive in assay [2]. Moreover, the Potency in assay [3] was 30.6 µM (active). Further, the Potency result in assay [4] was “inactive”.

As for `CC(=O)C1CCOC1=O` (stereo not drawn), the compound was called inactive in assay [2]. Also, the Potency entry in assay [3] and in assay [4] was “inactive” each time.

For the compound `CC(=O)NC1CCSC1=O` (stereo not drawn), the compound was classed as inactive in assay [2]. In addition, the Potency entry in assay [3] was “inactive”.

Turning to `COc1cc(OC)c(OC)cc1C=O`, in assay [2], the outcome was inactive. The Potency result in assay [3] and in assay [4] was “inactive” throughout.

For `CCC1(CC)C(=O)C=CNC1=O`, the outcome in assay [2] was inactive. Also, the Potency result in assay [3] is “inactive”.

Consider `Clc1ccccc1N1CCNCC1`, for which the result in assay [2] was inactive. For the same compound, the Potency in assay [3] is 13.8 µM (active). Moreover, the Potency entry in assay [6] and in assay [4] was “inactive” throughout.

For the compound `Nc1ccccc1C(=O)O`, the call in assay [2] was inactive. Further, the Potency result in assay [3] and in assay [4] was “inactive” each time.

For the compound `CC(C)(N)Cc1ccccc1Cl`, the compound was called inactive in assay [2]. Moreover, the Potency in assay [3] was 13.8 µM (active). Further, in assay [4], the Potency result is “inactive”.

In the case of `c1ccc(N2CCNCC2)cc1`, the compound was called inactive in assay [2]. The Potency entry in assay [3] and in assay [4] was “inactive” each time.

On to `COc1ccc2c3c1O[C@H]1[C@H](O)CC[C@H]4[C@@H](C2)N(C)CC[C@@]341`, for which, in assay [2], the result was inactive. The Potency result in assay [3] and in assay [4] was “inactive” in each case.

As for `CC[N+]1(CC)CCC(OC(=O)C(O)(c2ccccc2)c2ccccc2)C1` (stereo not drawn), in assay [2], the compound was classed as inactive. For the same compound, the Potency in assay [3] is 12.9 µM (active). In assay [4], the Potency result is “inactive”.

For `Nc1ccc([As](=O)(O)O)cc1`, in assay [2], the result was inactive. For the same compound, the Potency result in assay [3], in assay [6], in assay [4] and in assay [5] was “inactive” each time.

In the case of `COC(=O)[C@@H](N)CCCN/C(N)=N/[N+](=O)[O-]`, in assay [2], the outcome was inactive. The Potency result in assay [3] was “inactive”.

For `CC(=O)OCC1=C(C(=O)O)N2C(=O)[C@@H](N)[C@H]2SC1`, the call in assay [2] was inactive. Also, the Potency in assay [3] was 5.35 µM (active). The Potency result in assay [4] is “inactive”.

For the compound `C#CC(O)(C=CCl)CC` (stereo not drawn), the result in assay [2] was inactive. In addition, the Potency result in assay [3], in assay [4] and in assay [5] was “inactive” throughout.

Turning to `CN1CC[C@]23c4c5ccc(O)c4O[C@H]2[C@@H](O)CC[C@H]3[C@H]1C5`, the call in assay [2] was inactive. The Potency result in assay [4] is “inactive”.

Regarding `O=C(Nc1ccc(Br)cc1)c1cc(Br)cc(Br)c1O`, the Potency result in assay [1] and in assay [5] was “inactive” throughout. For the same compound, the Potency in assay [4] was 3.47 µM (active).

Turning to `CC(Cc1ccccc1)NCCn1cnc2c1c(=O)n(C)c(=O)n2C` (stereo not drawn), in assay [2], the outcome was inactive. Also, in assay [3], the Potency was 7.01 µM (active). Also, the Potency result in assay [4] was “inactive”.

On to `O=[N+]([O-])O[C@H]1CO[C@H]2[C@@H]1OC[C@H]2O[N+](=O)[O-]`, for which the compound was called inactive in assay [2]. Besides, the Potency result in assay [3], in assay [6], in assay [4] and in assay [5] was “inactive” throughout.

As to `CC(C)(C)c1ccc(O)cc1`, the result in assay [2] was inactive.

In the case of `O=C(O)c1ccc(=O)[nH]c1`, the compound was called inactive in assay [2]. In addition, the Potency result in assay [3] and in assay [4] was “inactive” throughout.

With `C[C@](O)(CS(=O)(=O)c1ccc(F)cc1)C(=O)Nc1ccc(C#N)c(C(F)(F)F)c1`, the Potency result in assay [1] and in assay [5] was “inactive” each time.

As to `CC(C)c1c(CN(C)C(C)Cc2ccccc2)n(C)n(-c2ccccc2)c1=O` (stereo not drawn), the Potency entry in assay [1] and in assay [3] was “inactive” throughout. In addition, the Potency in assay [4] was 7.76 µM (active).

For `COc1cccc(C(=O)CCN[C@@H](C)[C@H](O)c2ccccc2)c1`, the Potency result in assay [1] and in assay [5] was “inactive” each time. For the same compound, the Potency was 1.55 µM (active) in assay [3] and 30.9 µM (active) in assay [4].

As to `CC(C)(C)NCC(O)c1cc(Cl)c(N)c(C(F)(F)F)c1` (stereo not drawn), the Potency entry in assay [1], in assay [4] and in assay [5] was “inactive” in each case. Further, the Potency in assay [3] is 15.5 µM (active).

Consider `COc1ccc2c(c1OC)C(=O)O[C@H]2[C@@H]1c2cc3c(cc2CCN1C)OCO3`, for which the Potency entry in assay [1] is “inactive”. Further, in assay [4], the Potency is 4.9 µM (active).

In the case of `NC(=O)CS(=O)C(c1ccccc1)c1ccccc1` (stereo not drawn), the compound was called inactive in assay [2]. The Potency result in assay [4] is “inactive”.

`c1ccc(CN2CCNCC2)cc1`: the outcome in assay [2] was inactive. In addition, the Potency in assay [3] is 30.6 µM (active). Also, in assay [4], the Potency entry was “inactive”.

For the compound `CCN[C@@H](C)Cc1ccccc1`, the compound was called inactive in assay [2]. The Potency in assay [3] is 6.28 µM (active). In assay [4], the Potency entry was “inactive”.

Regarding `C[C@]12CC[C@@H]3c4ccc(OC(=O)N(CCCl)CCCl)cc4CC[C@H]3[C@@H]1CC[C@@H]2O`, the Potency result in assay [1], in assay [3], in assay [6], in assay [4] and in assay [5] was “inactive” throughout.

Regarding `CCN(CC)CCc1c[nH]c2ccccc12`, the Potency result in assay [1], in assay [6] and in assay [4] was “inactive” throughout. In assay [3], the Potency was 5.91 µM (active).

For the compound `C=CCC1([C@H](C)CCC)C(=O)NC(=O)NC1=O`, the outcome in assay [2] was inactive. Further, the Potency entry in assay [3] and in assay [4] was “inactive” each time.

Take `O=c1c(C2CC(c3ccc(-c4ccc(Br)cc4)cc3)Cc3ccccc32)c(O)sc2ccccc12` (stereo not drawn): the Potency entry in assay [1] and in assay [3] was “inactive” throughout. The Potency in assay [4] was 9.77 µM (active).

With `CC(C)NC(C)C`, the compound was called inactive in assay [2]. For the same compound, the Potency entry in assay [3], in assay [4] and in assay [5] was “inactive” each time.

On to `CN1CC[C@]23c4c5ccc(O)c4O[C@H]2[C@@H](O)C=C[C@H]3[C@H]1C5`, for which the compound was called inactive in assay [2].

With `C=CCC1(C(C)CC)C(=O)NC(=O)NC1=O` (stereo not drawn), in assay [2], the result was inactive.

`O=C(O)C(S)C(S)C(=O)O` (stereo not drawn): the Potency entry in assay [5] is “inactive”.

With `CC(=O)SCC(CC(=O)c1ccc(C)cc1)C(=O)O` (stereo not drawn), the Potency result in assay [5] is “inactive”.
